Measured values from PubChem BioAssay.
For part of these data: Measured potencies and affinities stand elsewhere. Activity calls are given as the source filed them. Unless noted, the rule behind the calls is not given here.

Legend:
[1] = antimalarial activity against Dd2 strain (AID 2302;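 active = growth inhibition above 50% at the single 2 µM test dose, taken to imply half-maximal potency below 2 µM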;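 note: 0% = DMSO untreated growth and 100% = chloroquine plus artemisinin killed control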); settings: P. falciparum Dd2 in RBCs, LDH growth readout, 72 h; at 2 µM; active compounds read high
[2] = human hepatoma cell viability loss – ATP luminescence, cytotoxicity control for P. falciparum antimalarial project, primary screen (AID 2303;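 active = inhibition above 50%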;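 note: 0% = DMSO wells and 100% = digitonin-killed cells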); settings: HepG2 viability, 24-48 h, at 10 µM, active compounds read high
[3] = molecular target: L-lactate dehydrogenase (Plasmodium falciparum (isolate CDC / Honduras)) (UniProt Q27743); assay: PfLDH activity inhibition – cell lysate, 3D7 strain, counter-screen for P. falciparum growth inhibition project (AID 2304);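 note: 0% = vehicle and 100% = reference inhibitor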; settings: P. falciparum 3D7 crude extract, LDH APAD/NBT absorbance; at 2 µM; active compounds read high
L-lactate dehydrogenase (Plasmodium falciparum (isolate CDC / Honduras)), sequence (Q27743 whole entry, looked up): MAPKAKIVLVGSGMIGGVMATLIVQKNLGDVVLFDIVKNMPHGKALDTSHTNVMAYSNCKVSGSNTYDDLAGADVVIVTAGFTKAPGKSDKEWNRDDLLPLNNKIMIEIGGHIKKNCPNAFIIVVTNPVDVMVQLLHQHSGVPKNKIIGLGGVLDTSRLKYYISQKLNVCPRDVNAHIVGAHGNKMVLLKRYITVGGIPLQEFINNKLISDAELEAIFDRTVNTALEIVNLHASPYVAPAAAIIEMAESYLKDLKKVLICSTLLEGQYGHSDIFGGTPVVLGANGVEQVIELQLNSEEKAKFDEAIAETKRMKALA

[4] = inhibition of 3D7 malaria parasite growth – strain 3D7 (AID 2306);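 note: 0% = DMSO wells and 100% = chloroquine plus artemisinin control wells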; settings: P. falciparum 3D7 erythrocytic growth, LDH absorbance, 72 h; at 2 µM; active compounds read high
[5] = molecular target: Calcium-dependent protein kinase 1 (Plasmodium falciparum (isolate 3D7)) (UniProt P62344); assay: PfCDPK1 kinase inhibitors, biochemical, TCAMS library (AID 1159585; cut-off not given, nearly all actives have IC50 up to about 0.98 µM;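 note: inhibitors leave more ATP so luminescence rises with inhibition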); settings: recombinant PfCDPK1, Kinase-Glo ATP depletion luminescence
Calcium-dependent protein kinase 1 (Plasmodium falciparum (isolate 3D7)), sequence (P62344 whole entry, looked up): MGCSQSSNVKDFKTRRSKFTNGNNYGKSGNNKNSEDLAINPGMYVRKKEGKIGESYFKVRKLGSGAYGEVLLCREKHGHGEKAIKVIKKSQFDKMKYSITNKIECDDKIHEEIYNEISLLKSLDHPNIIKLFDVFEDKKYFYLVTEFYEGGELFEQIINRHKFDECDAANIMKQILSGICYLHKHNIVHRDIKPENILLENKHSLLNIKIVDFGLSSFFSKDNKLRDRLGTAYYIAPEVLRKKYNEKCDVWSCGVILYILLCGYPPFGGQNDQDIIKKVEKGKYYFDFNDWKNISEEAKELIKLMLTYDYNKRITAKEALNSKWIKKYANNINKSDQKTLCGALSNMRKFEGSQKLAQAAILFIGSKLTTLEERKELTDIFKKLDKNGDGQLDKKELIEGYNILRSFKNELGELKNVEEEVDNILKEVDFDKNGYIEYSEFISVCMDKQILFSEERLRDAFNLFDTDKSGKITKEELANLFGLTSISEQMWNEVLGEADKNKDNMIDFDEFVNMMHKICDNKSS

[6] = molecular target: Plasmodium falciparum protein kinase 6 (PK6, PF3D7_1337100) (UniProt Q8IDW1); assay: PfPK6 kinase inhibitors, biochemical, TCAMS library (AID 1159586); settings: recombinant PfPK6, Kinase-Glo ATP depletion luminescence
Plasmodium falciparum protein kinase 6 (PK6, PF3D7_1337100), sequence (Q8IDW1 1-305): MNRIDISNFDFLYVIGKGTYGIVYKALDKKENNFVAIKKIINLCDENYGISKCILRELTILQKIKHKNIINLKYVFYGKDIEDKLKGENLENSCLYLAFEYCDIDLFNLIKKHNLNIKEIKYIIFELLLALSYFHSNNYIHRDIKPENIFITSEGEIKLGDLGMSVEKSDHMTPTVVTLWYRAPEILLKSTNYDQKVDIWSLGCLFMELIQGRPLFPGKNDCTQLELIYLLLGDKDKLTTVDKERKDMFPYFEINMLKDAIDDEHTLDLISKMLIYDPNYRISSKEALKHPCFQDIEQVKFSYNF

[7] = molecular target: Protein kinase 7 (PK7), Plasmodium falciparum 3D7 (PF3D7_0213400) (UniProt Q7YTF7); assay: inhibition of Plasmodium PK7 catalytic activity – biochemical, TCAMS antimalarial set, Kinase-Glo luminescence (AID 1159587); settings: recombinant PfPK7, Kinase-Glo ATP depletion luminescence
Protein kinase 7 (PK7), Plasmodium falciparum 3D7 (PF3D7_0213400), sequence (Q7YTF7 1-343): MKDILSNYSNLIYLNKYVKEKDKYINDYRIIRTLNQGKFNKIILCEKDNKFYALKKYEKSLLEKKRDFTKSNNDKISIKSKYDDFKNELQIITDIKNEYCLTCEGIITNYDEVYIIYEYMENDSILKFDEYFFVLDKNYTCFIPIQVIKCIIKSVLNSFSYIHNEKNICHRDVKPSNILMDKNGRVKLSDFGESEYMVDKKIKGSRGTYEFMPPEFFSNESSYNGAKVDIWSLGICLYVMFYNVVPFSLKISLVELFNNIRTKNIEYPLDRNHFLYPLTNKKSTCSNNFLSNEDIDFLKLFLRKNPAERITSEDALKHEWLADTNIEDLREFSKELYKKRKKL

[8] = molecular target: Calcium-dependent protein kinase 4 (Plasmodium falciparum (isolate 3D7)) (UniProt Q8IBS5); assay: PfCDPK4 kinase inhibitors, biochemical, TCAMS library (AID 1159588; cut-off not given, nearly all actives have IC50 up to about 0.91 µM); settings: recombinant PfCDPK4, Kinase-Glo ATP depletion luminescence
Calcium-dependent protein kinase 4 (Plasmodium falciparum (isolate 3D7)), sequence (Q8IBS5 whole entry, looked up): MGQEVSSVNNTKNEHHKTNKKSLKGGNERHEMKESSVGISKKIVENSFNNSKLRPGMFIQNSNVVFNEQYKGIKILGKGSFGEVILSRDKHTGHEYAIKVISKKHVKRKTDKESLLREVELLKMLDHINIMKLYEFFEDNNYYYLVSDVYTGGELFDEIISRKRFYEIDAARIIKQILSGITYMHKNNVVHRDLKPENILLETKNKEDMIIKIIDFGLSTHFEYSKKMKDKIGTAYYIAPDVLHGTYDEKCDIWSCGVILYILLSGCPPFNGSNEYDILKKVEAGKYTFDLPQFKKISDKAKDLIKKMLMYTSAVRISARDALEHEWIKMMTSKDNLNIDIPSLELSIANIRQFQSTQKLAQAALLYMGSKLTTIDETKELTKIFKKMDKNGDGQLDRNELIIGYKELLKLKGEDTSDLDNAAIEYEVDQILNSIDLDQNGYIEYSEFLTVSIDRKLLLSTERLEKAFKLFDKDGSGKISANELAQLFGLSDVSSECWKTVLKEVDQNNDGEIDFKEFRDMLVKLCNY

O=C(Nc1ccnc(N2CCCN(Cc3cccc(O)c3)CC2)c1)c1ccc(F)cc1
inactive: growth inhibition [1] 3% | inhibition [2] 12% | inhibition [3] 4% | outcome [5] | outcome [6] | outcome [7] | outcome [8]
active: growth inhibition [4] 90%

Cc1cc(N2CCCN(C)CC2)nc(Nc2ccc(Br)cc2)n1
inactive: growth inhibition [1] 14% | inhibition [2] 8% | inhibition [3] 7% | outcome [5] | outcome [6] | outcome [7] | outcome [8]
active: growth inhibition [4] 94%

CCNc1cc(C(=O)N[C@@H](Cc2cc(F)cc(F)c2)[C@H](O)CNCc2cccc(C(F)(F)F)c2)cc(N2CCCCS2(=O)=O)c1
inactive: inhibition [2] 1% | inhibition [3] -8% | outcome [5] | outcome [6] | outcome [7] | outcome [8]
active: growth inhibition [1] 80% | growth inhibition [4] 99%

Cc1cc(N[C@@H](Cc2ccccc2)C(=O)NCc2cccc(F)c2)nc(NCCc2ccccc2)n1
inactive: inhibition [2] 7% | inhibition [3] 0% | outcome [5] | outcome [6] | outcome [7] | outcome [8]
active: growth inhibition [1] 73% | growth inhibition [4] 101%

COc1cc(CCNc2nc(NCc3cccc4ccccc34)nc(N3CCC(N)CC3)n2)ccc1O
inactive: inhibition [2] 16% | inhibition [3] 5% | outcome [5] | outcome [6] | outcome [7] | outcome [8]
active: growth inhibition [1] 59% | growth inhibition [4] 100%

COc1ccc2nc(-c3ccccc3)cc(NCCN(C)C)c2c1
active: growth inhibition [4] 101%
inactive: growth inhibition [1] 23% | inhibition [2] -1% | inhibition [3] -3% | outcome [5] | outcome [6] | outcome [7] | outcome [8]

O=C1OC2(CCN(C(=O)c3ccc(-n4cnnn4)cc3)CC2)CN1Cc1ccc(Cl)c(Cl)c1
inactive: inhibition [2] 11% | inhibition [3] -7% | outcome [5] | outcome [6] | outcome [7] | outcome [8]
active: growth inhibition [1] 70% | growth inhibition [4] 97%

Cc1ccc(CN2CCN(CC(O)COc3ccc4c(c3)CCC4)CC2)cc1 (stereo not drawn)
inactive: growth inhibition [1] -4% | inhibition [2] -15% | inhibition [3] -3% | outcome [5] | outcome [6] | outcome [7] | outcome [8]
active: growth inhibition [4] 95%

Cc1ccc(-n2c(=O)c3cccnc3n2CC(=O)Nc2cccc(C)c2C)cc1
active: growth inhibition [4] 96%
inactive: growth inhibition [1] 20% | inhibition [2] 9% | inhibition [3] -3% | outcome [5] | outcome [6] | outcome [7] | outcome [8]

COc1ccc(C(=O)Cn2nc(-c3ccc(Cl)cc3)ccc2=O)c(OC)c1
inactive: inhibition [2] -12% | inhibition [3] 4% | outcome [5] | outcome [6] | outcome [7] | outcome [8]
active: growth inhibition [1] 70% | growth inhibition [4] 93%

CCCCc1ccc(C(=O)Nc2ccc3nc(N4CCN(C)CC4)cc(C)c3c2)cc1
active: growth inhibition [4] 90%
inactive: growth inhibition [1] 21% | inhibition [2] 44% | inhibition [3] -6% | outcome [5] | outcome [6] | outcome [7] | outcome [8]

Clc1cccc(Cl)c1CCNCC1CCN(CC2CCCCC2)CC1
inactive: inhibition [2] 39% | inhibition [3] -5% | outcome [5] | outcome [6] | outcome [7] | outcome [8]
active: growth inhibition [1] 94% | growth inhibition [4] 98%

O=C(/C=C/c1ccc(Cl)c(Cl)c1)NCCCCCN1CCCN(C(=O)Nc2ccc(F)c(F)c2)CC1
active: growth inhibition [4] 102%
inactive: growth inhibition [1] -1% | inhibition [2] 26% | inhibition [3] -2% | outcome [5] | outcome [6] | outcome [7] | outcome [8]

CC(=O)NC1=NC(C)(C)N(OCc2ccc(Cl)c(Cl)c2)C(NC(C)=O)=N1
inactive: inhibition [3] -5% | outcome [5] | outcome [6] | outcome [7] | outcome [8]
active: growth inhibition [1] 97% | inhibition [2] 68% | growth inhibition [4] 94%

CCN1CCC(NCc2ccc(-c3ccc(Cl)cc3)cc2)CC1
active: growth inhibition [4] 100%
inactive: growth inhibition [1] 33% | inhibition [2] 25% | inhibition [3] -2% | outcome [5] | outcome [6] | outcome [7] | outcome [8]

Nc1c(Cl)cc(C(O)CNCCCCCCOCCC=C2CCOCC2)cc1Cl (stereo not drawn)
inactive: growth inhibition [1] 9% | inhibition [2] 7% | inhibition [3] 0% | outcome [5] | outcome [6] | outcome [7] | outcome [8]
active: growth inhibition [4] 100%

Oc1cccc(-c2nc(-c3ccccc3)c(-c3ccc(Oc4ccc(-c5[nH]c(-c6cccc(O)c6)nc5-c5ccccc5)cc4)cc3)[nH]2)c1
inactive: inhibition [2] 6% | inhibition [3] 0% | outcome [5] | outcome [6] | outcome [7] | outcome [8]
active: growth inhibition [1] 96% | growth inhibition [4] 91%

CC(C)(C)C(=O)Oc1ccc(CC2NCCc3cc(OC(=O)C(C)(C)C)c(OC(=O)C(C)(C)C)cc32)cc1OC(=O)C(C)(C)C (stereo not drawn)
inactive: inhibition [2] 3% | inhibition [3] 5% | outcome [5] | outcome [6] | outcome [7] | outcome [8]
active: growth inhibition [1] 96% | growth inhibition [4] 97%

COc1ccc(CNC2CCN(C)CC2)cc1-c1ccc(S(=O)(=O)NCC2CCCO2)s1 (stereo not drawn)
active: growth inhibition [4] 95%
inactive: growth inhibition [1] 18% | inhibition [2] 18% | inhibition [3] 5% | outcome [5] | outcome [6] | outcome [7] | outcome [8]

COc1ccc(Cc2c(C)nc3nc(N)nc(N)c3c2C)cc1
inactive: growth inhibition [1] 2% | inhibition [3] 8% | outcome [5] | outcome [6] | outcome [7] | outcome [8]
active: inhibition [2] 61% | growth inhibition [4] 93%

Cc1[nH]c(C)c(-c2ccc(OCc3ccc(OC(F)(F)F)cc3)nc2)c(=O)c1Cl
active: growth inhibition [1] 96% | growth inhibition [4] 98%
inactive: inhibition [2] 3% | inhibition [3] -3% | outcome [5] | outcome [6] | outcome [7] | outcome [8]

CC(=O)Nc1ccc(C(=O)Nc2cccc(-c3cccc(-c4nc5ccc(C(F)(F)F)cc5[nH]4)c3)c2)cn1
active: growth inhibition [1] 97% | growth inhibition [4] 101%
inactive: inhibition [2] 8% | inhibition [3] -2% | outcome [5] | outcome [6] | outcome [7] | outcome [8]

CN(C)CCCNCCS(=O)(=O)c1cccc(Nc2ccc(-c3cccc(N(C)C)c3)cn2)c1
active: growth inhibition [4] 98%
inactive: growth inhibition [1] -3% | inhibition [2] 19% | inhibition [3] -2% | outcome [5] | outcome [6] | outcome [7] | outcome [8]

CCOC(=O)CN1Cc2cc(NCc3ccc4ccc5nc(C)[nH]c(=O)c5c4c3)ccc2C1=O
inactive: inhibition [2] 40% | inhibition [3] 1% | outcome [5] | outcome [6] | outcome [7] | outcome [8]
active: growth inhibition [1] 91% | growth inhibition [4] 84%

N#Cc1cc(C(=O)c2cc(Br)ccc2O)cn(C2CCCCC2)c1=O
inactive: growth inhibition [1] 9% | inhibition [2] 3% | inhibition [3] 3% | outcome [5] | outcome [6] | outcome [7] | outcome [8]
active: growth inhibition [4] 89%

COC(=O)c1ccc(CCC(C)NCC(O)c2cccc(Cl)c2)cc1 (stereo not drawn)
inactive: inhibition [2] -4% | inhibition [3] 1% | outcome [5] | outcome [6] | outcome [7] | outcome [8]
active: growth inhibition [1] 94% | growth inhibition [4] 100%

Cc1cccc2[nH]c(-c3ccc(-c4ccc(NC(=O)Nc5ccc(Cl)cc5)cc4)s3)nc12
inactive: inhibition [3] 7% | outcome [5] | outcome [6] | outcome [7] | outcome [8]
active: growth inhibition [1] 100% | inhibition [2] 78% | growth inhibition [4] 101%

COCCN1CCC(CN(C)CC(C)(C)c2nc(-c3ccc(Cl)c(O)c3)c(-c3ccncc3)[nH]2)CC1
active: growth inhibition [4] 94%
inactive: growth inhibition [1] 10% | inhibition [2] -8% | inhibition [3] -2% | outcome [5] | outcome [6] | outcome [7] | outcome [8]

Cc1cccc2[nH]c(-c3ccc(-c4cccc(NC(=O)c5cnn6cccnc56)c4)cc3)nc12
active: inhibition [2] 100% | growth inhibition [4] 91%
inactive: growth inhibition [1] 29% | inhibition [3] -4% | outcome [5] | outcome [6] | outcome [7] | outcome [8]

COC(=O)c1ccc(CN2CCC(N(Cc3cccc(Oc4ccccc4)c3)S(=O)(=O)c3ccc(NC(C)=O)cc3)CC2)cc1
active: growth inhibition [1] 86% | growth inhibition [4] 82%
inactive: inhibition [2] -1% | inhibition [3] -6% | outcome [5] | outcome [6] | outcome [7] | outcome [8]

N#Cc1ccc(-c2ccc(C(=O)NCCCCN3CCC(c4cc(Br)c5c(c4OCC(N)=O)CCCC5)CC3)cc2)cc1
inactive: inhibition [2] 23% | inhibition [3] 6% | outcome [5] | outcome [6] | outcome [7] | outcome [8]
active: growth inhibition [1] 89% | growth inhibition [4] 100%

CCNc1cc(C(=O)N[C@@H](Cc2ccccc2)[C@H](O)CNCc2ccc3c(c2)OCCO3)cc(N2CCCCS2(=O)=O)c1
inactive: growth inhibition [1] 45% | inhibition [2] -1% | inhibition [3] -1% | outcome [5] | outcome [6] | outcome [7] | outcome [8]
active: growth inhibition [4] 95%

Cc1c(N=O)cc(C(C)(C)C)c(O)c1C(=O)Nc1ccc([N+](=O)[O-])cc1Cl
inactive: inhibition [3] 1% | outcome [5] | outcome [6] | outcome [7] | outcome [8]
active: growth inhibition [1] 98% | inhibition [2] 72% | growth inhibition [4] 100%

Cc1cccc(CNc2nc(C)cc(N[C@@H](Cc3ccccc3)C(=O)NCCOc3ccccc3)n2)c1
inactive: inhibition [2] 28% | inhibition [3] 1% | outcome [5] | outcome [6] | outcome [7] | outcome [8]
active: growth inhibition [1] 54% | growth inhibition [4] 93%

CCCNCc1ccc(-c2ccc(CN(Cc3ccc4c(c3)OCO4)C(=O)Cc3cccnc3)cc2)nc1
inactive: inhibition [2] 16% | inhibition [3] 5% | outcome [5] | outcome [6] | outcome [7] | outcome [8]
active: growth inhibition [1] 53% | growth inhibition [4] 94%

CC(C)(C)[C@@H](Nc1ccc(C#N)c2ccccc12)C(=O)NC1(Cc2ccc(O)cc2)CCCC1
active: growth inhibition [1] 74% | growth inhibition [4] 90%
inactive: inhibition [2] 14% | inhibition [3] 0% | outcome [5] | outcome [6] | outcome [7] | outcome [8]
